Source: PubChem BioAssay
Jurkat NFkB inh = lowers PMA/ionomycin-induced NF-kB signal in Jurkat cells. inhibition, % at 4 µM. PMA/ionomycin-induced NF-kB luciferase reporter, luminescence. AID 435003. 0.53% of 330,000 active; in the data active = inhibition above about 50%
aSyn UTR inh = 5' untranslated region of α-synuclein, MLPCN primary screen; alpha-synuclein 5'UTR reporter, inhibitor activity; inhibition, % (tested at 7.5 µM); 0.82% of 300,000 active; in the data active = inhibition above about 60%;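 also: H4 neuroglioblastoma cells stably carrying SNCA 5'UTR luciferase fusion; 0% = DMSO wells and 100% = positive control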
Gli-Sufu block = antagonists of Gli-Sufu signaling. Sufu-KO-LIGHT fibroblasts, Gli luciferase reporter luminescence. inhibition, % at 5 µM. 0.74% of 340,000 active. AID 588413;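 active = inhibition above about 55%, limit read from the data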;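 also: 0% = DMSO-treated cells and 100% = wells with medium but no cells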
697 NFkB inh = lowers PMA/ionomycin-induced NF-kB signal in 697 B cells; 697 B-cell NF-kB luciferase reporter, 16 h; inhibition, % at 4 µM; 0.33% of 330,000 active; in the data active = inhibition above about 35%
Mdm2 MdmX PPI = human Mdm2/MdmX binding inhibition; O15151+Q00987; SaOS-2 split-luciferase Mdm2/MdmX complementation, luminescence; inhibition, % at 8 µM; 3% of 330,000 active;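 active = inhibition of at least 50% at 8 µM in the primary screen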
KLF5 inh = inhibitors of KLF5 expression; inhibition, % at 5 µM; 0.23% of 290,000 active; DLD-1 KLF5 promoter-luciferase reporter, luminescence;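 active = inhibition above a per-plate limit of that plate's mean compound inhibition plus 3 SD, cut at about 60% in these data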;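 also: 0% = DMSO wells and 100% = LY294002 at 200 µM; higher means less KLF5 promoter-driven luciferase light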
Jurkat NFkB conf = inhibitors of the PMA/ionomycin-induced NF-kB reporter in Jurkat cells, retest; shares compounds with Jurkat NFkB inh; 27% of 2,700 active; AID 435020; inhibition, % at 4 µM; Jurkat NF-kB luciferase, 16 h;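 active = inhibition reaching about 45% at 4 µM in either replicate, limit read from the data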;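 also: plate controls were PMA/ionomycin stimulated DMSO wells for no effect and unstimulated DMSO wells for full effect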
697 NFkB conf = lowers PMA/ionomycin-induced NF-kB signal in 697 B cells; 697 B-cell NF-kB luciferase, 16 h; inhibition, % at 4 µM; shares compounds with 697 NFkB inh; 35% of 2,000 active; in the data active = inhibition mostly above about 28%, no sharp cut-off; inactive = mostly below about 22%
Mdm2-MdmX conf = confirmation of human Mdm2/MdmX interaction inhibitors; Mdm2-MdmX binding, luminescent assay; 55% of 10,000 active; AID 489028; inhibition, % at 8 µM; shares compounds with Mdm2 MdmX PPI; in the data active = inhibition above about 40%
FLuc counter = full-length luciferase inhibition in Mdm2/MdmX counter-screen; shares compounds with Mdm2 MdmX PPI; SaOS-2 full-length luciferase counterscreen, luminescence; inhibition, % at 8 µM; 77% of 6,200 active; AID 504607;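 active = mean inhibition at 8 µM reaching about 37%, which flags the compound as non-specific, limit read from the data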;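 also: p53-null SaOS-2 cells with luciferase driven by a doxycycline-inducible promoter; compound on cells about two nights before reading with doxycycline added after day one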
Starred values were filed as active, the others as inactive; i = inactive; x = no result shown; + = active, no number. The list is not random: actives were taken first. Their share in the collection is about 4.1%.

SMILES	Jurkat NFkB inh	aSyn UTR inh	Gli-Sufu block	697 NFkB inh	Mdm2 MdmX PPI	KLF5 inh	Jurkat NFkB conf	Mdm2-MdmX conf	FLuc counter	others
Cc1cc(OCC(=O)N2CCc3ccccc3C2)c(C)cc1Br	-10.2	-13.3	25.8	-12.5	-14.3	-33.2	x	x	x
CC(=O)c1ccc(NC(=O)NC2CCCCCCC2)cc1	-150.1	x	-91.2	-158.9	-85.0	-109.3	-71.3	x	x
Cc1c(C(=O)N2CCOCC2)[nH]c2c1C(=O)CC(c1ccccc1Cl)C2 (stereo not given)	52.1*	4.1	40.8	-56.7	72.8*	60.8	47.8*	55.8*	59.1*
Cc1ccc(N(C)S(=O)(=O)c2ccc(-c3cc(C)no3)s2)cc1	50.7*	-38.1	-8.4	-46.8	53.5*	35.4	20.4	54.9*	58.9*
CC(=O)Nc1ccc(S(=O)(=O)N2CCCc3ccccc32)cc1	63.5*	-12.0	-8.5	-48.0	58.0*	3.6	34.3	59.3*	50.8*
Cc1cc(C2=NNC(=NC3CC3)SC2)c(C)n1-c1ccccc1F	78.8*	99.4*	92.8*	39.2*	98.6*	-16.0	74.4*	98.8*	11.8	697 NFkB conf=48.0*
Cc1ncsc1C(=O)Nc1nc2c(s1)CCCC2	-104.9	-158.6	-47.3	-64.0	-63.8	-113.8	x	x	x
O=C(c1nnsc1S(=O)c1ccc(Cl)cc1)N1CCOCC1 (stereo not given)	70.1*	-50.0	20.9	-35.7	99.2*	14.2	23.6	94.2*	53.4*
Cc1cc(/C=C2/SC(=S)N(c3cccc(Cl)c3)C2=O)c(C)n1-c1cccnc1	-6.0	48.6	15.0	2.7	6.7	-13.8	x	x	x
COCCNC(=O)C/C(C)=N/NC(=O)C(=O)NC1CCCCC1	0.1	-24.5	6.8	5.0	11.0	-6.7	x	x	x
CCCCCn1c(=O)[nH]c2cc(C(=O)NC3CCN(Cc4ccccc4)CC3)ccc2c1=O	51.1*	-40.1	8.4	-53.6	92.0*	x	35.8	28.9	x
N#Cc1ccccc1S(=O)(=O)Nc1ccc2c(c1)C(=O)OC2	-0.7	6.8	4.2	4.1	-7.6	-26.3	x	x	x
Cc1ccc(/C(N)=N/OC(=O)c2ccc(C)cc2Cl)cc1	-192.5	14.0	-30.4	-310.4	74.5*	-61.9	-10.2	77.2*	+	697 NFkB conf=-288.4
CCOC(=O)C(C)Oc1cccc2c(=O)n(CC(=O)NCc3ccc(F)cc3)ccc12 (stereo not given)	73.0*	68.2*	24.6	-8.0	68.7*	34.3	48.2*	61.2*	88.2*
O=C(CCSCc1cccc(Cl)c1)NCCc1ccccc1	7.6	11.5	-9.1	14.1	19.3	-6.9	x	x	x
CCCCC(=NCCc1c(C)[nH]c2ccc(OC)cc12)C1=C(O)CC(c2ccccc2)CC1=O (stereo not given)	69.0*	119.1*	23.4	-55.5	59.6*	9.1	13.4	54.0*	66.1*
Cc1ccc(C(=O)CSc2nnc3ccccn23)c(C)c1	-157.6	-73.5	-106.2	-130.7	-55.5	-126.9	-83.2	x	x
Clc1ccccc1-c1nc(-c2ccc(Br)o2)no1	-162.8	-45.0	-18.3	-257.1	-242.1	-193.1	-141.2	x	x	697 NFkB conf=-263.8
CCCCOC(=O)Nc1ccc(N2CCCCC2)cc1	-182.4	-157.5	-94.4	-163.2	-164.6	-170.0	-95.3	x	x
CN(C)c1ccc(C2C=C(c3ccc(Cl)cc3OC(F)F)Nc3ncnn32)cc1 (stereo not given)	61.5*	-4.4	-6.8	1.9	66.4*	x	14.9	54.4*	49.2*
C(=C\c1ccccc1)/CSc1nnc(-c2ccccn2)n1Cc1ccco1	50.0*	2.5	4.6	-30.2	59.1*	-22.8	7.3	49.0*	87.0*
CC(=O)Nc1ccc(C(=O)CN2CCN(c3ccccc3)CC2)cc1	0.5	-15.3	-1.6	1.4	-30.5	-38.6	x	x	x
O=C(N/N=C/c1ccc2c(c1)OCO2)c1cc(-c2ccncc2)nc2ccccc12	57.3*	-5.3	11.2	-36.3	51.1*	-3.6	2.7	44.5*	58.9*
Cc1ccc2c(c1)sc(-c1ccc(N(C)C)cc1)[n+]2C	93.1*	3.9	55.6*	14.5	79.2*	32.9	72.8*	78.8*	47.0*
COc1ccc(C)cc1S(=O)(=O)Nc1ccc2c(c1)OCO2	-25.2	-7.8	-2.2	17.2	6.1	12.6	x	x	x
SMILES	Jurkat NFkB inh	aSyn UTR inh	Gli-Sufu block	697 NFkB inh	Mdm2 MdmX PPI	KLF5 inh	Jurkat NFkB conf	Mdm2-MdmX conf	FLuc counter	others
COc1ccc(-c2cn3c4c(sc3n2)CCCC4)cc1	-191.0	18.2	-122.6	-292.2	-84.8	-118.4	-130.4	x	x	697 NFkB conf=-346.5
O=C(Nc1ccc(-c2nc3cc(Cl)ccc3o2)cc1)C1CCCO1 (stereo not given)	-163.8	-81.0	-94.9	-263.1	-145.7	-104.6	-88.3	x	x	697 NFkB conf=-200.1
O=C(N/N=C/c1ccsc1)c1cc(-c2ccncc2)nc2ccccc12	55.3*	-10.9	44.5	-75.2	51.9*	-6.1	19.1	38.1	66.3*
CCN(Cc1ccccc1)c1ccc(/C=N/N=C(N)N)cc1	61.1*	93.9*	22.7	-36.9	97.8*	-29.5	12.9	100.1*	57.6*
COc1ccccc1-[n+]1c(C)cc(/C=C2\Sc3ccccc3N2C)cc1C	92.6*	52.9	85.3*	2.4	81.8*	7.9	11.2	89.2*	58.6*
O=C(C#Cc1ccccc1)Nc1cccc(F)c1	72.8*	-383.2	-7.6	-99.6	98.0*	-34.9	-45.9	99.5*	30.5
O=C(Nc1nc(-c2ccccc2)cs1)c1ccc(N2CCOCC2)c([N+](=O)[O-])c1	52.2*	-26.0	45.4	11.9	54.5*	-9.8	57.1*	52.0*	56.1*
C=CCn1c(COc2ccc(Cl)cc2)nnc1SCC(=O)N/N=C/c1cccc(O)c1	-4.4	16.9	0.7	19.0	8.1	-47.3	x	x	x
CC1CCN(c2ncnc3c2cnn3-c2ccccc2)CC1	-187.0	-118.8	-111.2	-184.6	-235.8	-155.1	-106.2	x	x
CN(C)c1ccc(P(=O)(OCc2ccccc2)C(O)c2ccccc2)cc1 (stereo not given)	-2.8	-4.2	0.7	-0.9	-2.5	1.7	x	x	x
Cc1ccc(S(=O)(=O)N2CCN(C(=O)CNC(=O)c3ccc(Br)o3)CC2)cc1	-0.6	10.1	-0.1	2.7	12.3	x	x	x	x
